Measured values published in PubChem BioAssay.
Values joined by “and” are separate entries in the source; they are usually repeats but may differ in a detail not shown here. Equal entries are not always repeated. Active and inactive are the calls of the source.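 How the source made its calls, unless noted: active means inhibition at or above 50% relative to wild type and mutant plate controls; inactive means inhibition below 50%.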

Assays:
[1] = inhibitors of TNFa-induced NFkB p65 translocation, primary screen, imaging, HUVEC, MLSMR starter and 10KST1 sets (AID 438;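 active means inhibition above 20% together with a positive visual image hit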;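 further: compound added about 3h40 before a 20 min TNFalpha stimulation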;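 on inhibition: signal is the nuclear over cytoplasmic p65 intensity ratio per well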); conditions: HUVEC TNFa-induced p65 nuclear translocation; cell count: measured here: nuclei count (cytotoxicity indicator), at 2.08 µM; inhibition: at 2 µM, stronger effect = higher value, 0% TNFa-plus-vehicle, 100% no-TNFa wells
[2] = inhibitors of mutant huntingtin aggregation, primary screen, imaging, exon1htt(103Q)mCFP cells, high-content imaging (AID 483;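 active means visual image review flags a hit and inhibition of aggregation exceeds 20%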;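 further: compound exposure lasted 3 days before fixation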;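 on nuclei count: percent of the per-plate median nuclei count of sample wells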); conditions: exon1htt(103Q)mCFP cell line, aggregate imaging, at 2 µM; inhibition of aggregation: stronger effect = higher value; nuclei count: measured here: cell count, toxicity
[3] = inhibitors of E-selectin induction by TNFa, primary screen, imaging, HUVEC, immunofluorescence, MLSMR starter and 10KST1 sets (AID 487;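 active means visually confirmed hit in the image check and inhibition above 20%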;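 on inhibition: signal is fraction of cell area covered by stained E-selectin grains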;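 on nuclei count: 100% = median nuclei count of all wells on the same plate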); conditions: HUVEC TNFalpha-induced E-selectin immunofluorescence imaging, at 2 µM; inhibition: stronger effect = higher value; nuclei count: measured here: cell number, toxicity
[4] = DUSP6 inhibitors restoring Erk phosphorylation by chemical complementation, primary imaging in DUSP6-transfected HeLa (AID 609;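 active means compounds giving at least 50% inhibition in the cell-based MKP-3 phosphatase rescue imaging test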;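 on inhibition: phospho-Erk level distribution per well compared with pooled transfected vehicle control wells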); conditions: HeLa MKP-3 transfected, phospho-Erk imaging KS statistic, at 10 µM, cells stimulated with TPA for 15 min
[5] = biological target: Dual specificity protein phosphatase 6 (Homo sapiens) (UniProt Q16828); assay: as above; conditions: HeLa MKP-3 transfected, phospho-Erk imaging KS statistic; at 10 µM; stronger effect = higher value; cells stimulated with TPA for 15 min
Sequence of Dual specificity protein phosphatase 6 (Homo sapiens) (Q16828 whole entry, looked up): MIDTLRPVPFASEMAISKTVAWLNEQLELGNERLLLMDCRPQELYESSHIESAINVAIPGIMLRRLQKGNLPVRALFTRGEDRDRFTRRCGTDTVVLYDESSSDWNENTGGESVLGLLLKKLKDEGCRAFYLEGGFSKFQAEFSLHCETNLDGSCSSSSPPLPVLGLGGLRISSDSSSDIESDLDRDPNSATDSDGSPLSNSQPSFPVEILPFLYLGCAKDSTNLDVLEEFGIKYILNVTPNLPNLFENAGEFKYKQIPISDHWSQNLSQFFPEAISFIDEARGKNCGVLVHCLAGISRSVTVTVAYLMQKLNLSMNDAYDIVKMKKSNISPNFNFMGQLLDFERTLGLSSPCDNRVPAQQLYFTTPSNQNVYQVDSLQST

[6] = biological target: Voltage-gated potassium channel subunit beta-2 (Rattus norvegicus) (UniProt P62483); assay: KvBeta enzyme negative modulators, primary screen, biochemical, NADPH fluorescence (AID 622;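 active means fluorescence slope higher than the sample average by over 3 SD, cut at about -0.22 in these data, passing the limit was not always enough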;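 further: slope of raw intensity against log time taken from 70 to 1610 s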); conditions: recombinant KvBeta, 4-cyanobenzaldehyde reduction, at 10 µM, stronger effect = higher value
Sequence of Voltage-gated potassium channel subunit beta-2 (Rattus norvegicus) (P62483 whole entry, looked up): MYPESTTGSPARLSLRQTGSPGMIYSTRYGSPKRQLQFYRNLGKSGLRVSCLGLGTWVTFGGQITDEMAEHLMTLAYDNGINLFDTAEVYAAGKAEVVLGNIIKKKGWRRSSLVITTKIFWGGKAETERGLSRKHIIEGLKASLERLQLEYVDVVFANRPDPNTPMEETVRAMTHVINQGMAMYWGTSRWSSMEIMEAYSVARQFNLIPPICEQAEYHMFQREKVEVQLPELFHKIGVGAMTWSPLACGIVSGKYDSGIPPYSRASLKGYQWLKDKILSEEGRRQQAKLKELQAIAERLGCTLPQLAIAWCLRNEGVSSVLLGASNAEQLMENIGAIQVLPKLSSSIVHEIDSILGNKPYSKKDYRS

[7] = biological target: Voltage-gated potassium channel subunit beta-2 (Rattus norvegicus) (UniProt P62483); assay: KvBeta positive modulators, primary screen, biochemical, NADPH fluorescence (AID 623;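 active means NADPH fluorescence slope more negative than the mean of all samples by about 3 SD, 99.7% confidence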;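 further: fluorescence intensity change per second fitted from 20 to 320 s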); conditions: Recombinant KvBeta, NADPH fluorescence decrease slope, 10 min; at 10 µM; stronger effect = lower value
[8] = biological target: Alpha-2C adrenergic receptor (Homo sapiens) (UniProt P18825); assay: modulators of alpha2C/GIRK thallium flux, primary screen, cell-based, HEK293 alpha2C/GIRK1/2 (AID 624;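 active means fluorescence slope after compound addition differing from the mean of all screened samples at 99.7% confidence, in either direction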;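 further: slope of fluorescence ratio to pre-addition baseline per second over 15 to 24 s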); conditions: thallium flux BTC fluorescence, at 10 µM, actives lie on both sides
Sequence of Alpha-2C adrenergic receptor (Homo sapiens) (P18825 whole entry, looked up): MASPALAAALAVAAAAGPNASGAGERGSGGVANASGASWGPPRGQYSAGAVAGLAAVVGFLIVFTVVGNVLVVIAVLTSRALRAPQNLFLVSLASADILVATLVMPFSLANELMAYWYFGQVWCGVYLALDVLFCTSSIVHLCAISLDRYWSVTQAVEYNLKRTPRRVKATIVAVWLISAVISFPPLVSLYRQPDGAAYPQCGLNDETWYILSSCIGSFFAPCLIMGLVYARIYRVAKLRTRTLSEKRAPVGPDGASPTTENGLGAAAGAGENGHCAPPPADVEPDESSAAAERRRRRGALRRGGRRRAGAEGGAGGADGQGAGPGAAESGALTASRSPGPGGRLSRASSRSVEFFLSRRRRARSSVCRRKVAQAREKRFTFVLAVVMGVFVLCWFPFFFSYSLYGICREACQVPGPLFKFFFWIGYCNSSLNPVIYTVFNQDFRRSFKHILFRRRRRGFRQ

[9] = inhibitors of Chlamydomonas gravitaxis, primary screen, whole organism, Chlamydomonas reinhardtii, WT vs cilia-less mutant, absorbance, 96-well (AID 463189); conditions: OD600 absorbance, 2 days, at 10 µM, stronger effect = higher value;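 further: 0% = wild type cc124 cells in DMSO and 100% = ciliumless bld1 mutant cells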
[10] = inhibitors of Sendai virus-induced IRF3 signaling, primary screen, TLR/RLR signaling modifier project, cell-based, Sendai virus stimulus, luciferase, 10K MLSCN set (AID 602276;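 active means inhibition at or above 50% at 10 µM; inactive means inhibition below 50%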;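 further: firefly luciferase from ISG56 promoter only with Renilla not read in this screen; 0% = Sendai virus plus DMSO and 100% = medium plus DMSO without virus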); conditions: HEK293 RL24 IRF3 luciferase reporter, at 10 µM, stronger effect = higher value
[11] = inhibitors of poly I:C-induced TLR3 signaling, primary screen, cell-based, poly I:C stimulus, luciferase, 10K MLSCN set (AID 602277;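 active means inhibition of the reporter signal at or above 50%; inactive means inhibition below 50%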); conditions: HEK293-TLR3 RL24 IRF3 luciferase reporter, at 10 µM, stronger effect = higher value
[12] = biological target: Muscarinic acetylcholine receptor M4 (Homo sapiens) (UniProt P08173); assay: compounds altering M4/GIRK thallium flux, either direction, primary screen, M4 allosteric agonist project, cell-based, HEK293 M4/GIRK, BTC-AM (AID 625;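 active means fluorescence slope after compound addition differing from the mean of all tested samples at 99.7% confidence, mostly higher but some lower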;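 further: thallium influx through GIRK channels coupled to M4 in HEK293 cells with BTC-AM dye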); conditions: at 10 µM, actives lie on both sides
Sequence of Muscarinic acetylcholine receptor M4 (Homo sapiens) (P08173 whole entry, looked up): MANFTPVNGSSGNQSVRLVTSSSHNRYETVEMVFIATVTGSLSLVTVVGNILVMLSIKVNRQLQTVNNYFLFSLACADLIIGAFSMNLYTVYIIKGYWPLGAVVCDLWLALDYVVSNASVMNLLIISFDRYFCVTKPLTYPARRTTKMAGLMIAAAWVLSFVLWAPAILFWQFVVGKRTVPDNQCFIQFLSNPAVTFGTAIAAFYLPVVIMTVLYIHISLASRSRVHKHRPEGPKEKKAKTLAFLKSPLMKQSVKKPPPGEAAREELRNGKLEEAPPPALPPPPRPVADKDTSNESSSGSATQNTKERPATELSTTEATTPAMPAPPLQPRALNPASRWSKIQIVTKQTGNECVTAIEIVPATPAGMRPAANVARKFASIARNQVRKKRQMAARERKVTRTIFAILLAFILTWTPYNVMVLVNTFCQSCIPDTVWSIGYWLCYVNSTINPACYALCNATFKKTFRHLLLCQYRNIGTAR

[13] = inhibitors of larval lipid processing in zebrafish, primary screen, whole organism, PED6 fluorescence, gall bladder and intestine (AID 686;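 active means a full or partial loss of lipid-probe fluorescence in the fish gall bladder, intestine or both, judged by eye; inactive means no fluorescence loss, or compound toxic to the fish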;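 further: larvae 5 to 7 days old with five fish per well; signal comes from phospholipase A2 cleavage of quenched PED6 carried via bile; overnight exposure to compound and PED6 before scoring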); conditions: Zebrafish larvae PED6 lipid processing, fluorescence scoring; screened at 20 µM (by protocol)
[14] = measured here: cell density z-score
[15] = measured here: nuclear c-Myc green intensity z-score
[16] = measured here: nuclear pErk red intensity z-score, stronger effect = higher value

| Compound | cell count [1] | inhibition [1] | inhibition of aggregation [2] | nuclei count [2] [%] | inhibition [3] | nuclei count [3] [%] | z-score [4, 14] | z-score [4, 15] | z-score [4, 16] | inhibition [5] | fluorescence slope [6] | NADPH fluorescence slope [7] | slope [8] | inhibition [9] | inhibition [10] | inhibition [11] | fluorescence slope [12] | outcome [13] |
| --- | --- | --- | --- | --- | --- | --- | --- | --- | --- | --- | --- | --- | --- | --- | --- | --- | --- | --- |
| c1ccc2[nH]c(-c3cscn3)nc2c1 | 587 | 2.5% (inactive) | -29.1% (inactive) | 99.7 | -51.2% (inactive) | 111 | -1.12 | -0.0303 | -0.292 | 1.38% (inactive) | -0.491 (inactive) | -6.5e-05 (inactive) | 0.00525 (inactive) | 45% (inactive) | -40.2% (inactive) | -133% (inactive) |  |  |
| O=C1C2CC=C(Cl)CC2C(=O)N1CNc1ccccn1 (centres undefined) | 549 | -1.9% (inactive) | 21.8% (inactive) | 86.4 | -24.7% (inactive) | 118 | -0.409 | 1.18 | -0.807 | 1.98% (inactive) | -0.446 (inactive) | -1.4e-05 (inactive) | 0.00475 (inactive) | -11.9% (inactive) | 11.3% (inactive) | 18.2% (inactive) | 0.00609 (inactive) | inactive |
| COCCNc1oc(-c2ccc(C)cc2)nc1C#N | 405 | 1.6% (inactive) | 12.5% (inactive) | 88.9 | -23.4% (inactive) | 129 | -0.898 | 0.297 | 1.87 | 18.2% (inactive) | -0.461 (inactive) | -5.9e-05 (inactive) | 0.00692 (inactive) | 4.66% (inactive) | -24.8% (inactive) | -85.8% (inactive) | 0.00552 (inactive) | inactive |
| COC(=O)CC1SC(=O)NC1=O (centres undefined) | 552 | -6.8% (inactive) | 26.4% (inactive) | 110 | -98.9% (inactive) | 124 | -1.23 | -0.523 | 0.399 | 5.26% (inactive) | -0.414 (inactive) | -0.000171 (inactive) | 0.00686 (inactive) | 6.27% (inactive) | 1.46% (inactive) | 8.22% (inactive) |  |  |
| NC(N)=NC(=O)c1nc(Cl)c(N)nc1N | 517 | -4.2% (inactive) | -1.5% (inactive) | 103 | -76.7% (inactive) | 114 | 2.22 | -1.45 | -1.51 | 30.1% (inactive) | -0.443 (inactive) | -7.2e-05 (inactive) | 0.00564 (inactive) | 4.19% (inactive) and 21.2% (inactive) | 15.9% (inactive) | 42% (inactive) |  |  |
| COc1ccc(CNc2oc(COc3ccccc3Cl)nc2C#N)cc1 | 436 | -2.2% (inactive) | 21.3% (inactive) | 81.6 | -70.3% (inactive) | 126 | -0.4 | 0.197 | -0.0244 | 3.5% (inactive) | -0.551 (inactive) | -9.3e-05 (inactive) | 0.00797 (inactive) | 31.6% (inactive) | 7.08% (inactive) | 6.46% (inactive) | 0.0036 (inactive) |  |
| CCC1CCCCN1c1nc(-c2ccncc2)nc2ccccc12 (centres undefined) | 503 | 0.5% (inactive) | 7.3% (inactive) | 91.9 | 12.1% (inactive) | 126 | 1.04 | -0.92 | 0.299 | 14% (inactive) | -0.391 (inactive) | -0.000148 (inactive) | 0.00736 (inactive) | 132% (active) | 24.2% (inactive) | 30.3% (inactive) |  |  |
| Cc1ccc(NC(=O)CSC2=C(C#N)C(c3ccc4c(c3)OCO4)CC(=O)N2)cc1C (centres undefined) | 636 | 1.6% (inactive) | -10.3% (inactive) | 122 | -11.7% (inactive) | 122 | 0.402 | 0.339 | -0.3 | 6.51% (inactive) | -0.486 (inactive) | -2.7e-05 (inactive) | 0.00695 (inactive) | 25.6% (inactive) | -18.5% (inactive) | -9.47% (inactive) | 0.00748 (inactive) | inactive |
| COc1ccc(N2CCN(c3nc4c(c(=O)[nH]c(=O)n4C)n3CCCc3ccccc3)CC2)cc1 | 636 | 6.6% (inactive) | 2.8% (inactive) | 100 | -69.3% (inactive) | 112 | 0.546 | -1.43 | 0.632 | 14.7% (inactive) | -0.429 (inactive) | -3.7e-05 (inactive) | 0.0083 (inactive) | 1.13% (inactive) | 12.8% (inactive) | 18.8% (inactive) | 0.0059 (inactive) | inactive |
| CCO/C([O-])=N/c1c[n+](N2CCOCC2)no1 | 669 | 9.9% (inactive) | -18.2% (inactive) | 97.5 | -28.6% (inactive) | 122 | -0.87 | -0.27 | -1.04 | 16.8% (inactive) | -0.482 (inactive) | -6e-05 (inactive) | 0.00537 (inactive) | 2.9% (inactive) and 18.7% (inactive) | -10.8% (inactive) | -12.7% (inactive) |  |  |
